# TGFb SMAD3 inh – blocks TGF-b signaling; HepG2 CAGA-GFP TGF-b/SMAD3 reporter, GFP fluorescence, 18 h; TGF-beta stimulated, 500 pg/mL final; Potency, µM (series often up to 46.1 µM), without a hit: top-dose activity, negative = inhibition, most hits filed as inhibitors; 410,000 compounds, 1.2% hits; AID 588855; further: potency means the concentration at half of the fitted maximal effect; on the % scale 0 is the no-effect control and ±100 the full control effect; nearly all actives have a fitted effect of over 65% in size
#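 Cell-based qHTS in HEPG2 carrying a CAGA-GFP Smad reporter; compounds added before 500 pg/mL final TGF-beta, 18 h incubation at 37 degrees C, GFP fluorescence quantified per cell by imaging cytometry.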
# HepG2 tox – HepG2 cytotoxicity, counter-screen for TGF-b inhibitors; HepG2 CAGA-GFP viability, ATP luminescence, 18 h; Potency, µM (top dose mostly 46.1 µM), for inactives: top-dose activity change, negative = cytotoxicity, most hits filed as cytotoxic; 410,000 compounds, 0.76% hits; AID 588856; further: potency means the concentration at half of the fitted maximal effect
#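 CellTiter-Glo luminescence gave cytotoxicity after 18 hours at 37 degrees C. The cells were HepG2 CAGA-GFP in 1% FBS DMEM, stimulated with 500 pg/mL TGF-beta after compound addition. %Activity was normalised to no-cell wells (complete cell-killing) and DMSO (no toxicity), and curves were fitted and classified.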
# D3 ag – D3 dopamine receptor (human) agonism; P35462; D3R DiscoveRx beta-arrestin cells, luminescence, 90 min; max activation, %; 410,000 compounds, 0.58% hits; in the data active means max activation above about 30%; further: 0% is about no effect
# Target sequence (P35462 whole entry, looked up): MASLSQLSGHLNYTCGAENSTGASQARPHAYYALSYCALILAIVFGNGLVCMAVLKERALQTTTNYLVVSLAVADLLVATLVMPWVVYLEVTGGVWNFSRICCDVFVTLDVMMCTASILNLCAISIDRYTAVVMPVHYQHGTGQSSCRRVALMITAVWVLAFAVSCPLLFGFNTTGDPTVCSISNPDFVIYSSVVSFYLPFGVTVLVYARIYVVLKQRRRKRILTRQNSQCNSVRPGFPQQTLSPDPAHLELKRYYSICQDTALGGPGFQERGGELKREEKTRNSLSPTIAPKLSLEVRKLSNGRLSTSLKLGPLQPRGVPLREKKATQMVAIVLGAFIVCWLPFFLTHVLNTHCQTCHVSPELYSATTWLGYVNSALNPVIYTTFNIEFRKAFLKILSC
#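 Agonist mode: compounds and dopamine controls were applied to plated cells for 90 min at 37 degrees C after an overnight attachment at 1500 cells/well. Luminescent read-out followed 30 - 60 minutes at room temperature with DiscoveRx detection reagent.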
# DRD3 antagonist – antagonists of human D3 dopamine receptor | D3R cells, DiscoveRx beta-arrestin luminescence, antagonist mode; hits give low values | max response, negative = inhibition, % | P35462 | 360,000 compounds, 2.5% hits | AID 652054; in the data active means max response below about -50%; inconclusive means no clear call, values can overlap the other calls; further: on the % scale 0 is the no-effect control and ±100 the full control effect
#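 Cells plated overnight at 1500 cells/well, then exposed to library compounds with dopamine controls for 90 minutes at 37 degrees C. DiscoveRx reagent added for 30–60 minutes at room temperature; luminescence read, quantitative HTS format.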
# ATXN2 expr inh – inhibitors of ATXN2 expression | HEK-293 ATXN2-luciferase reporter, luminescence, 24 h | 360,000 compounds, 0.72% hits | AID 1745845 | Potency, µM (highest dose often 57 µM), inactives show at the highest dose activity change, negative = inhibition, usual class: inhibitors; further: potency means the concentration at half of the fitted maximal effect; on the % scale 0 is the no-effect control and ±100 the full control effect; nearly all actives have a fitted effect of over 55% in size
#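 qHTS (up to 57 uM final) was run with 24 h compound exposure of reporter cells at 37 °C. Each well was multiplexed: SteadyGlo luminescence measured ATXN2-luciferase expression after a fluorogenic Gly-Phe-AFC viability readout (25 uM final).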
# ATXN viability – cell viability loss in ATXN counter-screen; AID 651635; 400,000 compounds, 0.49% hits; S2 cells (HEK-293 line with an ATXN2-luciferase reporter) viability, CellTiter-Fluor protease fluorescence, 24 h; Potency, µM (titrated, usually from 56.7 µM), actives largely listed as cytotoxic; further: potency means the concentration at half of the fitted maximal effect; nearly all actives have a fitted effect of over 40% in size
# Starred values were filed as active, the others as inactive; i = inactive; ? = inconclusive; / = no result shown; ! = not confirmed by another sample. Most compounds without a hit are left out; they make up all but 4.7% or so of the library. Unless noted, the call rests on the fitted dose curve; in most records, active means well fitted curve in the direction sought with a large enough effect; inconclusive means small, poorly fitted or top-dose-only effect, or another doubt; inactive means no such curve, though single readings can be large; an effect the other way counts as inactive or inconclusive.
SMILES,TGFb SMAD3 inh,HepG2 tox,D3 ag,DRD3 antagonist,ATXN2 expr inh,ATXN viability
Cc1ccccc1CS(=O)(=O)CCC(=O)NCCN1CCN(c2cccc(Cl)c2)CC1,?,-9%,-10,-54*,-21%,i
CCN1CCN(Cc2c(O)ccc3oc(C)c(C(=O)Nc4cccc(C(F)(F)F)c4)c23)CC1,?,13µM*,-21,/,?,?
c1ccc(N2CCN(c3nnc(Cc4cccnc4)c4ccccc34)CC2)nc1,-9%,-37%,42*,7,-8%,i
O=C1C(=O)c2ccccc2C([O-])=C1[n+]1ccccc1,2%,-3%,2,-1,-13%,i
CC(NC(=O)c1cccnc1)c1nnc2n1CCN(Cc1ccc(-c3ccccc3)cc1)CC2 (stereo unspecified),/,/,/,/,/,i
Cc1ccc(C)c(N2CCN(C(=O)CN3CCSc4ccc(S(=O)(=O)N(C)C)cc43)CC2)c1,-18%,-28%,-12,/,-9%,i
COc1ccc(-n2cc(C(=O)c3cc(Cl)ccc3O)cc(C#N)c2=O)cc1,0%,-10%,-11,-22,-21%,/
CCN(CC)CCOC(=O)c1ccc(NC(=O)CCCN2C(=O)/C(=C\c3cccs3)SC2=S)cc1,?,-70%,-24,-109*,?,/
O=C(NC(c1ccc(F)cc1)c1ccc2ccccc2n1)C1CCN(Cc2ccc3ccccc3n2)CC1 (stereo unspecified),13µM*,-47%,-15,-53*,-23%,?
CCNC(=O)C1(C)CCN(Cc2csc(-c3ccccc3)n2)C1 (stereo unspecified),37%,7%,-27,-113*,1%,i
CCCCCCCCCCCCCCCC[n+]1ccc(C)c2ccccc21,7.1µM*,11µM*,/,/,/,/
Cc1nc(Sc2nnnn2C2CC2)c2c(-c3ccccc3)csc2n1,10%,3%,/,/,/,/
Cc1c2ccncc2cc2c1[nH]c1ccccc12,?,-32%,12,21,?,?
Cc1ccc2oc(-c3cccc(NC(=O)COc4ccc(Cl)cc4)c3C)nc2c1,-5%,-12%,/,/,/,/
O=C(CN1CCc2ccccc2C1)NCC(=O)Nc1ccc(F)cc1,4%,1%,-6,2,/,i
COc1ccc(-c2ccc3oc(-c4ccc(OC)cc4)c(C#CCO)c3c2)cc1,?,-55%,58*,111,-36%,?
Cc1ccc(-n2c(Cl)c(Cl)nc(Cl)c2=O)cc1,5µM*,7.1µM*,-48,-106*,5.3µM*,/
O=C(N/N=C/c1ccncc1)c1ccccn1,-7%,-21%,1,3,12%,i
C[C@@H]1CN([C@H](C)CO)C(=O)c2cc(NC(=O)Nc3ccc(F)cc3)ccc2O[C@@H](C)CCCCO[C@H]1CN(C)Cc1ccc(C(=O)O)cc1,-1%,0%,3,20,10%,i
CCNC(=S)NNC(=O)c1cc(-c2cccc(C)c2)nc2ccccc12,-14%,-72%,2,-9,39%,i
CCc1ccc([C@@H]2CC=C(C(=O)O)[C@H](c3ccc(C(C)(C)C)cc3)N2S(=O)(=O)c2ccc(C)cc2)cc1,?,-103%,31*,27,?,/
Cc1cc2c(cc1NS(=O)(=O)c1ccc(F)cc1)n(C)c(=O)c(=O)n2C,-11%,1%,2,/,14%,i
CCOc1ccc(S(=O)(=O)N(C)c2ccc(OCC(=O)NCC3CCCCC3)cc2)cc1,?,-16%,-11,-79*,?,?
C#Cc1cccc(Nc2nc(NCc3ccccc3OC)nc3ccsc23)c1,11µM*,-54%,5,11,20µM*,20µM*
O=C(Nc1nnc(-c2ccccc2Cl)o1)c1ccc(S(=O)(=O)N2CCCCCC2)cc1,?,-7%,4,-30,?,?
SMILES,TGFb SMAD3 inh,HepG2 tox,D3 ag,DRD3 antagonist,ATXN2 expr inh,ATXN viability
CCCCC[C@H]1CN(Cc2ccccc2)C(=O)[C@@H]1CC(=O)NCc1ccccc1,18µM*,14µM*!,-13,-27,?,?
CN(CC(=O)Nc1ccccc1)CC(=O)Nc1ccccc1Cl,2%,3%,2,4,43%,i
COc1ccccc1N1CCN(C(=O)/C=C/c2cccs2)CC1,-15%,11%,1,2,17%,i
CCOC(=O)N1CCC(Nc2c(Nc3ccc(F)cc3)c(=O)c2=O)CC1,-12%,-6%,-8,-89*,-14%,?
CCOc1ccc(CNC(=O)Cn2nc(C)c3nn(-c4ccc(Cl)cc4)c(C)c3c2=O)cc1OC,-6%,-4%,8,/,/,/
COc1ccc(OC)c(NC(=O)NCCN2CCN(c3ccccc3)CC2)c1,1%,-12%,5,-67*,-20%,i
COc1ccc(Cl)c(Cn2cnc3c(cnn3C(C)(C)C)c2=O)c1,-23%,-16%,/,/,/,/
Cc1cc(C)c2c(c1)C1C=CCC1C(C(=O)O)N2 (stereo unspecified),-6%,5%,/,/,/,/
C#CCN(C[C@@H]1[C@@H](OC(=O)NCc2ccc(OC)c(OC)c2)[C@@H](OC(=O)NCc2ccc(OC)c(OC)c2)Cn2c(=O)ccc(=O)n21)S(=O)(=O)c1ccc(C)cc1,?,-23%,-1,21,?,20µM*
COc1ccc(-c2nnc(NC(=O)c3ccc(S(=O)(=O)N4COCC4(C)C)cc3)o2)cc1,-2%,-1%,4,-65*,?,i
CC1(C)S[C@@H]2[C@H](NC(=O)[C@@H](N)c3ccc(O)cc3)C(=O)N2[C@H]1C(=O)O,/,/,/,/,/,i
COc1cccc(NC(=O)Nc2nc(-c3ccc(OC)c(OC)c3)cs2)c1,11µM*,16µM*,49*,118,3.2µM*,8.9µM*
O=C(CCNc1ccc(F)cc1)c1cccc([N+](=O)[O-])c1,?,-40%,0,-12,-23%,i
O=S(=O)(c1cccc2ccccc12)N1CCN(c2ccc(Cl)c(Cl)c2)CC1,5%,-38%,71*,/,-6%,i
CC(C)=CCC/C(C)=C/Cc1c(O)ccc(C(=O)/C=C/c2ccc(O)cc2)c1O,?,-110%,-13,-29,?,32µM*
CCCN1Cc2cccc(C(=O)N3CCN(c4cc(Cl)ccc4C)CC3)c2C1=O,-28%,-32%,-4,-51*,-11%,i
C[C@@H]1CN([C@@H](C)CO)C(=O)c2cc(Br)cnc2O[C@@H]1CN(C)Cc1ccc(Oc2ccccc2)cc1,?,-35%,-7,-10,-38%,25µM*
CNc1nc2cc([N+](=O)[O-])c([N+](=O)[O-])cc2nc1NC,7.1µM*,-3%,20,68,?,i
COc1ccc(NC(=O)Nc2ccccc2OC)cc1,5%,-31%,-6,4,67%,i
CC(C)(C)c1ccc(Cn2c(Cc3ccccc3)nc3ccccc32)cc1,14µM*,16µM*,-26,/,?,?

# Compound activity from PubChem.
